MazF activator = activators of E. coli MazEF toxin-antitoxin RNase. activation, % at 20 µM. P0AE70. FAM/BHQ RNA-DNA oligo cleavage fluorescence, 5 h. 350,000 tested, 0.32% active; in the data active means activation above about 50%
Target sequence (P0AE70 whole entry, looked up): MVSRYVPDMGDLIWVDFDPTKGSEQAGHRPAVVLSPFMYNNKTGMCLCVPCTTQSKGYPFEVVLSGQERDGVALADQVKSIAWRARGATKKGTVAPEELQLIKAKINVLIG
VHR inh abs = inhibitors of human VHR1 phosphatase (DUSP3); recombinant VHR phosphatase, pNPP absorbance; inhibition, % at 13.3 µM; 290,000 tested, 0.52% active; AID 1654; P51452; in the data active means inhibition above about 50%
Target sequence (P51452 whole entry, looked up): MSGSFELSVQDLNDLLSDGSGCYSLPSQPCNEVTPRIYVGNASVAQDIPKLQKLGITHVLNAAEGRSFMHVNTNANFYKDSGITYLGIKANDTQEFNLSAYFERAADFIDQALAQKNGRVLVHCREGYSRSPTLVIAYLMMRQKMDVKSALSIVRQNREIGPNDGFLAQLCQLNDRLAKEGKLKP
PrP 5UTR inh = inhibition of PrP 5' UTR reporter expression; cell-based PrP 5' UTR mRNA reporter, plate reader; inhibition, % (concentration not given with the values); 340,000 tested, 0.35% active; in the data active means inhibition above about 52%; further: 0 = median of the neutral control wells
SARS 3CLpro inh = SARS-CoV 3CLpro protease inhibition | recombinant SARS-CoV 3CLpro, quenched FRET peptide cleavage | 290,000 tested, 0.14% active | inhibition, % at 6 µM; in the data active means inhibition above about 12%
Mtb hypoxia inh = reduces hypoxia-regulated biosensor signal in M. tuberculosis. 300,000 tested, 0.1% active. AID 1159583. fluorescence inhibition, % (test concentration not listed). M. tuberculosis hypoxia-regulated fluorescent reporter, fluorescence; in the data active means fluorescence inhibition mostly above about 23%, no sharp cut-off; inactive means mostly below about 17%
PrPC TRFRET = inhibitors of human cell surface prion protein PrPC | P04156 | TR-FRET read-out | inhibition, % at 13.8 µM | 370,000 tested, 0.43% active | AID 720596; in the data active means inhibition above about 24%; further: 0% = median of the test wells and 100% = reference compound wells
Active calls of the source: *; · = no result shown; ! = not confirmed by another sample. Shown are actives, neighbours in structure and some others; about 1.5% of the full set was active somewhere.

SMILES | MazF activator | VHR inh abs | PrP 5UTR inh | SARS 3CLpro inh | Mtb hypoxia inh | PrPC TRFRET
C#CCN(C(=O)c1ccc(OC2CCN(C(=O)CCOC)CC2)cc1)C1CCCCC1 | 3.6 | 52.8* | 2.3 | -0.4 | -3.2 | 6.0
O=C(O)/C=C\C(=O)Nc1ccc(N2CCN(c3ccc(Cl)cc3)CC2)cc1 | 0.8 | 11.1 | -21.9 | 3.8 | · | 4.8
COc1ccc(C=NNC(=O)COc2cccc3ccccc23)c(C(=O)O)c1OC | · | · | · | · | -4.0 | ·
N#C/C(=N\Nc1cccc(C(F)(F)F)c1)C(=O)c1csc(-c2cccnc2)n1 | -6.1 | 23.3 | -21.3 | -0.4 | · | 4.7
O=C(CCNc1n[nH]c(=O)[nH]c1=O)NN=Cc1ccc(C(F)(F)F)cc1 | · | · | · | · | -1.7 | ·
CCC(C)NS(=O)(=O)c1ccc(NC(=O)c2cccs2)cc1 (stereo unspecified) | -3.4 | 25.2 | -2.0 | 9.2 | 2.9 | 12.7
O=C(NCc1ccccc1F)C1CCCN1S(=O)(=O)c1ccc(F)cc1 (stereo unspecified) | -16.2 | 58.7* | -16.6 | 2.6 | -2.1 | 3.6
O=c1ccc(C(F)(F)F)cn1Cc1cc(=O)n2ccsc2n1 | 7.0 | 8.5 | -22.6 | 1.9 | 6.6 | 6.9
C(=NNc1ccccn1)c1cccnc1 | · | · | · | · | 5.6 | ·
Cc1occc1C(=O)NN=Cc1ccc(OCc2ccccc2)cc1 | · | · | · | · | 2.3 | ·
CCC1(C)Cc2ccccc2C(=CC(=O)N2CCCCC2)N1 (stereo unspecified) | · | · | · | · | 5.5 | ·
CCCCOCCCNC(=O)N[C@@H](CCSC)C(=O)OC | 1.7 | 7.0 | · | -1.6 | 4.0 | -2.4
CCN(C(=O)CN1C(=O)S/C(=C\c2cccc(OC)c2)C1=O)C1CCS(=O)(=O)C1 (stereo unspecified) | 5.8 | 52.3* | 14.9 | -4.2 | -10.4 | -8.8
Cc1ccccc1Cn1nc(C)c(NC(=O)c2cc(-c3ccco3)on2)c1C | 8.0 | 14.1 | 8.2 | 1.6 | 4.5 | 1.7
O=C(Oc1ccc(OC(=O)c2ccncc2)cc1)c1ccncc1 | -3.3 | · | -22.3 | · | 37.3* | 9.7
O=C(NC1CC1)C1=CC(c2c[nH]c3ccccc23)CC(OCc2ccc(CO)cc2)O1 (stereo unspecified) | · | · | · | · | -0.9 | ·
CCn1cc(C(=O)NC(=S)Nc2ccccc2Br)cn1 | 7.5 | 10.5 | -21.9 | 1.3 | 4.0 | -3.2
CCCCC1(C)OC(=O)C(=Cc2c[nH]c3ccccc23)C(=O)O1 (stereo unspecified) | 235.0* | 29.5 | -3.7 | -6.0 | 8.8 | 6.2
CN(C)c1ccc(C=NNc2cccc(C(=O)O)c2)cc1 | · | · | · | · | 3.9 | ·
COc1cccc(C(C(=O)NC2CCCC2)N(Cc2cccnc2)C(=O)Cc2cccs2)c1 (stereo unspecified) | 6.5 | 50.4* | -23.0 | 6.2 | 7.5 | 0.6
NC(=O)c1nc(C2CCCCC2)nc2c1[nH]c(=O)n2-c1ccc(F)cc1 | 85.6* | 0.4 | -18.6 | -2.7 | 10.6 | 9.5
Cc1c(NC(=O)COC(=O)c2cc(-c3cccc4ccccc34)nc3ccccc23)c(=O)n(-c2ccccc2)n1C | 61.6* | -12.5 | -3.3 | -0.7 | · | 2.8
O=C(N/N=C/c1ccc(O)cc1)c1cc(-c2ccc3c(c2)OCO3)n[nH]1 | 1.6 | 22.5 | -4.1 | -0.7 | · | 24.9*
O=C(C1CC=CC2CCN(Cc3ccc(Cl)c(Cl)c3)C(=O)C21)N1CCOCC1 (stereo unspecified) | · | · | · | · | 6.7 | ·
Nc1nc(CN2CCN(Cc3ccccc3)CC2)nc(N2CCCc3ccccc32)n1 | 4.3 | 54.4* | -4.6 | -1.8 | -2.2 | 0.5
SMILES | MazF activator | VHR inh abs | PrP 5UTR inh | SARS 3CLpro inh | Mtb hypoxia inh | PrPC TRFRET
CN(NC(=O)C=CC(=O)O)c1ncc(C(F)(F)F)cc1Cl | · | · | · | · | 0.9 | ·
CCOc1ccccc1C1CC(=O)Nc2c1c(=O)n(C)c(=O)n2C (stereo unspecified) | 10.2 | -14.3 | -49.7 | -1.5 | 2.5 | -2.2
COc1ccc(C=NNC(=O)c2nc(-c3ccccc3)n(-c3ccccc3)n2)cc1OC | · | · | · | · | 5.1 | ·
Cc1c2cc(O)c(=O)cc-2oc2cc(O)c(O)cc12 | 410.0* | 122.1*! | 1.2 | -0.2 | 16.7 | 59.7*
CC/C(=N/Nc1cccc(C)c1)c1cnnc(SC)n1 | 287.4* | 6.4 | -15.3 | -1.7 | · | -11.5
CN(Cc1nc(-c2ccncc2)no1)S(=O)(=O)c1ccc(Cl)cc1 | 2.6 | 51.4* | -8.8 | -0.8 | 5.1 | -3.4
Cc1ccc(N=C2NC(=O)/C(=C/c3cccs3)S2)cc1C | 54.3* | 5.1 | -34.3 | -3.1 | 1.9 | -0.6
CCN1CCCC1CNC(=O)c1cn(C)c2ccc(S(=O)(=O)N3CCCCCC3)cc2c1=O (stereo unspecified) | 11.7 | 50.8* | -10.5 | -2.0 | -0.8 | -8.1
Cc1cccc(C(=O)N[C@H](C(=O)Nc2nnc(C3CC3)s2)C(C)C)c1 | 4.8 | 4.4 | -11.4 | -1.9 | 11.0 | -2.2
CN(C)c1ccc(N=Cc2nc(-c3ccccc3)oc2O)cc1 | 245.9* | 1.8 | 19.7 | -1.7 | · | -4.7
CNCC(C)NCC(Cc1ccccc1)NCCc1ccccc1 (stereo unspecified) | · | · | · | · | -2.7 | ·
CCCC(=O)NC(c1ccc(Cl)cc1)c1ccc2cccnc2c1O (stereo unspecified) | 0.4 | 5.2 | 28.2 | 3.0 | · | 18.4
Cc1c(N/N=C(\C#N)C(=O)c2ccccc2)c(=O)n(-c2ccccc2)n1C | -7.5 | -4.6 | 27.9 | -2.5 | 15.1 | 14.4
CN(CC(=O)Nc1ccccc1Cl)CC(=O)c1c(N)n(Cc2ccccc2)c(=O)n(C)c1=O | 66.5* | · | · | · | 10.8 | -7.8
CCC(=O)Nc1cccc(C2=NOC3(C2)CC(C(N)=O)N(C(=O)C2(C)CC2)C3)c1 (stereo unspecified) | · | · | · | · | 2.1 | ·
O=C(NC1CCOC1)c1cc(COc2cccc(C(F)(F)F)c2)on1 (stereo unspecified) | 2.6 | 51.2* | -40.5 | -2.3 | 1.8 | 5.1
Cc1cc(C(=O)NN=Cc2ccccc2[N+](=O)[O-])c(C)o1 | · | · | · | · | 8.4 | ·
O=C(Nc1cccc(O)c1)c1cccc(NC(=O)c2cccs2)c1 | 11.5 | 35.8 | -20.2 | -2.9 | 54.1* | 3.1
C#CCOCCOCCOCCNc1nc(N2CCN(C(=O)CCCCCCCCCCNC(=O)C(CCSC)n3cc(CCO)nn3)CC2)nc(N2CCN(C(=O)CCCCCCCCCCNC(=O)C(C(C)O)n3cc(C)nn3)CC2)n1 (stereo unspecified) | · | · | · | · | 3.7 | ·
COc1ccc(CN2CCOCC2)cc1 | 3.6 | 51.6* | -7.3 | 4.2 | 17.0 | -3.8
CCc1ccc(-c2nc(-c3ccncc3)no2)cc1 | -3.1 | 57.1* | -0.5 | 0.4 | · | 11.4
O=C(NCC12CC3CC(CC(C3)C1)C2)c1nc2ncccn2n1 | 95.6* | 22.1 | -19.0 | 0.2 | 6.7 | 14.2
CCCCn1c(=O)[nH]c(=O)c2c1nc(-c1cccc(OC)c1)n2C | -36.0 | 30.7 | -3.3 | 4.0 | -12.1 | 9.8
O=S(=O)(NCCc1cn2ccccc2n1)c1ccc(-c2ccccc2)cc1 | -2.5 | 57.1* | -12.8 | 3.7 | -7.7 | -2.0
CCN1C(=O)/C(=C2\C=Cc3ccccc3N2CC)OC1=S | 234.6* | · | -44.9 | 0.8 | 21.3 | -13.2
O=C(NCCn1ccc2ccccc21)C1CCCCC1 | 15.0 | 38.9 | -29.7 | 6.9 | 17.0 | 5.1

Screens as filed in PubChem.
